Test results published in the antibiotic and cytotoxicity screens of Wong et al. (2023).
The whole screen tested about 39,000 compounds, of which about 3,300 (8.5%) were called active. Only a selection was taken, and actives are over-represented in it overall.

System: HepG2
Assay: cytotoxicity call (relative viability < 0.9)
Conditions: 10 µM

SMILES	cytotoxicity call
O=C1CCOCCN1	inactive
C[C@H]1CN([C@@H](C)CO)C(=O)c2cc(C#Cc3ccccc3)cnc2O[C@@H]1CN(C)S(=O)(=O)c1ccccc1F	inactive
COc1ccc2c3c(n(c2c1)C)[C@H](CO)N(C[C@]13CN(C1)C(=O)C1CC1)C(=O)CN1CCOCC1	inactive
Cc1[nH]c(=O)[nH]c(=O)c1S(=O)(=O)N1CCC[C@H](C(=O)NCc2ccc3c(c2)OCO3)C1	inactive
COc1cccc(OC[C@@H](O)CN(CCO)CCO)c1	inactive
CC1=NCCC2c3ccc(O)cc3NC12 (stereo not given)	active
COc1ccc(S(=O)(=O)Nc2ccc3c(c2)C(=O)N([C@H](C)CO)C[C@@H](C)[C@H](CN(C)S(=O)(=O)c2ccc(Cl)cc2)OCCCC[C@H](C)O3)cc1	inactive
C[C@H]1CCCCO[C@@H](CN(C)S(=O)(=O)c2ccc(Cl)cc2)[C@@H](C)CN([C@@H](C)CO)C(=O)c2cc(NS(=O)(=O)c3ccccc3)ccc2O1	inactive
COc1ccc(S(=O)(=O)N(C)C[C@@H]2OCCCC[C@H](C)Oc3ccc(NS(=O)(=O)c4ccc(Cl)cc4)cc3C(=O)N([C@@H](C)CO)C[C@@H]2C)cc1	active
CN(Cc1ccc(/C=C/C(=O)Nc2ccc(-c3ccccc3)cc2N)cc1)CC12CC3CC(CC(C3)C1)C2	active
C[C@H](CO)N1C[C@H](C)[C@H](CN(C)C(=O)Nc2ccc(C(F)(F)F)cc2)Oc2c(NC(=O)Nc3ccc(C(F)(F)F)cc3)cccc2C1=O	active
C[C@@H]1CN([C@@H](C)CO)C(=O)c2cc(NC(=O)Nc3ccc4c(c3)OCO4)ccc2O[C@@H](C)CCCCO[C@@H]1CN(C)S(=O)(=O)c1ccccc1	inactive
COc1cc(C(=O)OCCCN2CCCN(CCOC(=O)c3cc(OC)c(OC)c(OC)c3)CC2)cc(OC)c1OC	inactive
Cc1noc(C)c1S(=O)(=O)Nc1ccc2c(c1)C(=O)N([C@@H](C)CO)C[C@@H](C)[C@@H](CN(C)C(=O)Nc1ccc3c(c1)OCO3)O2	inactive
O=C1O[C@H](c2ccccc2)[C@H](c2ccccc2)N2[C@H]1[C@@H](C(=O)O)[C@]1(C(=O)Nc3ccc(C#CC4=CCCCC4)cc31)[C@H]2c1ccc(O)cc1	inactive
C[C@@H]1O[C@@H](O[C@H]2[C@H](OC(=O)[C@]34CCC(C)(C)C[C@H]3C3=CC[C@H]5[C@@]6(C)CC[C@H](O[C@@H]7O[C@H](CO)[C@@H](O)[C@H](O)[C@H]7O)C(C)(C)[C@@H]6CC[C@@]5(C)[C@]3(C)C[C@H]4O)OC[C@H](O)[C@@H]2O)[C@H](O)[C@H](O[C@@H]2OC[C@H](O)[C@H](O)[C@H]2O)[C@H]1O[C@@H]1OC[C@@H](O)[C@H](O[C@@H]2OC[C@H](O)[C@H](O)[C@H]2O)[C@H]1O	active
C[C@@H](C(=O)N(C)C[C@H]1OCc2ccccc2-c2c(n(C)c3ccccc23)C(=O)N([C@@H](C)CO)C[C@@H]1C)c1ccccc1	inactive
CCC[C@@]1(CCc2ccccc2)CC(=O)[C@@H]([C@H](CC)c2cccc(NS(=O)(=O)c3ccc(C(F)(F)F)cn3)c2)C(=O)O1	inactive
CC(C)c1cc(N2CC[C@@H](N)C2)nc(N)n1	inactive
C[C@@H]1CN([C@H](C)CO)S(=O)(=O)c2ccc(C#CCN(C)C)cc2O[C@H]1CN(C)Cc1ccc(F)cc1	active
C[C@H]1CN([C@@H](C)CO)C(=O)Cc2cc(NC(=O)NC3CCCCC3)ccc2O[C@H]1CN(C)Cc1ccc(-c2ccccc2)cc1	inactive
O=C(C[C@H]1CC=CC[C@H](Cc2ccc(F)cc2)C(=O)OC[C@@H](Cc2c[nH]c3ccccc23)NC1=O)NCCO	inactive
COc1cccc(S(=O)(=O)Nc2ccc3c(c2)[C@H]2C[C@@H](CC(=O)NCc4ccccc4F)O[C@H](CO)[C@H]2O3)c1	inactive
COc1ccc(S(=O)(=O)Nc2ccc3c(c2)C(=O)N([C@@H](C)CO)C[C@@H](C)[C@@H](CN(C)Cc2ccc(Oc4ccccc4)cc2)O3)cc1	active

SMILES	cytotoxicity call
COCCNC(=O)C[C@@H]1CC[C@H]2[C@@H](COC[C@@H](O)CN2S(=O)(=O)c2ccccc2C)O1	inactive
O=C(CN1CCOCC1)N[C@@H]1CC[C@H](CCNC(=O)Nc2cc(F)ccc2F)O[C@H]1CO	inactive
CC(C)NC(=O)N(C)C[C@@H]1Oc2ccc(NS(=O)(=O)c3ccc(F)cc3)cc2C(=O)N([C@@H](C)CO)C[C@H]1C	inactive
CC(C)NC(=O)N(C)C[C@H]1Oc2ccc(NC(=O)c3ccncc3)cc2CC(=O)N([C@H](C)CO)C[C@@H]1C	inactive
O=C(C[C@@H]1C[C@H]2c3cc(NC(=O)c4ccc5c(c4)OCO5)ccc3O[C@H]2[C@H](CO)O1)NCCN1CCCCC1	inactive
CS(=O)(=O)c1ncc(Cl)c(C(=O)NCCc2ccc(S(N)(=O)=O)cc2)n1	inactive
C[C@@H]1CN([C@@H](C)CO)C(=O)c2cc(NC(=O)Nc3cccc4ccccc34)ccc2O[C@@H](C)CCCCO[C@@H]1CN(C)S(=O)(=O)c1ccc(Cl)cc1	inactive
C[C@@H]1CCCCO[C@H](CN(C)C(=O)Nc2cccc3ccccc23)[C@H](C)CN([C@H](C)CO)C(=O)c2cc(NC(=O)Cc3ccccc3)ccc2O1	active
C[C@@H]1CN([C@H](C)CO)C(=O)Cc2cc(NS(=O)(=O)c3ccccc3)ccc2O[C@@H]1CN(C)Cc1ccc(-c2ccccc2)cc1	inactive
Cc1noc(C)c1NC(=O)N(C)C[C@H]1OCCCC[C@@H](C)Oc2ccc(NC(=O)NC3CCCCC3)cc2C(=O)N([C@H](C)CO)C[C@@H]1C	active
CCN(CCO)CCCC(C)Nc1ccnc2cc(Cl)ccc12.O=S(=O)(O)O (stereo not given)	active
C[C@H](CO)N1C[C@H](C)[C@H](CN(C)Cc2ccc(C(F)(F)F)cc2)OCc2ccccc2-c2c(n(C)c3ccccc23)C1=O	inactive
C[C@H](CO)N1C[C@H](C)[C@H](CN(C)Cc2ccc(Cl)c(Cl)c2)Oc2ccc(NC(=O)Nc3ccc(C(F)(F)F)cc3)cc2CC1=O	inactive
CN([C@@H](c1ccccc1)c1ccccn1)S(=O)(=O)c1cn(C)c(=O)n(C)c1=O	inactive
Cc1ccc(OCCn2c(CC(C)(C)C)nc3ccccc32)cc1	inactive
C[C@@H]1CN([C@H](C)CO)C(=O)Cc2cc(NC(=O)CCN3CCOCC3)ccc2O[C@@H]1CN(C)Cc1ccncc1	inactive
COCC#Cc1ccc2c(c1)O[C@@H](CN(C)C(=O)Nc1ccc(OC)cc1)[C@H](C)CN([C@@H](C)CO)S2(=O)=O	inactive
CC(C)NC(=O)Nc1ccc2c(c1)C(=O)N([C@@H](C)CO)C[C@@H](C)[C@@H](CN(C)Cc1ccccc1)OCCCC[C@@H](C)O2	inactive
Cc1ccc(S(=O)(=O)N(C)C[C@@H]2OCCCC[C@@H](C)Oc3ccc(NC(=O)Nc4ccc(C(F)(F)F)cc4)cc3C(=O)N([C@@H](C)CO)C[C@H]2C)cc1	active
Cc1ccc(NC(=O)c2ccc(CN3CC[C@H](N(C)C)C3)c(C(F)(F)F)c2)cc1Nc1nccc(-c2cncnc2)n1	active
C[C@@H]1CN([C@@H](C)CO)C(=O)c2cccc(NC(=O)Nc3ccc(C(F)(F)F)cc3)c2O[C@H]1CN(C)C(=O)Nc1ccc(C(F)(F)F)cc1	inactive
CC(C)=CCC/C(C)=C/CC/C(C)=C/CC/C(C)=C/CO	inactive
C[C@@H]1CCCCO[C@H](CN(C)Cc2ccc(C(F)(F)F)cc2)[C@H](C)CN([C@@H](C)CO)C(=O)c2cc(NC(=O)c3ccncc3)ccc2O1	inactive
Cc1ccc(S(=O)(=O)N2C[C@@H](O)COC[C@H]3O[C@H](CC(=O)NCc4ccc(Cl)c(Cl)c4)CC[C@@H]32)cc1	inactive

SMILES	cytotoxicity call
C[C@H](CO)N1C[C@H](C)[C@@H](CN(C)Cc2ccc3c(c2)OCO3)OCCCC[C@H](C)Oc2ccc(NC(=O)Nc3ccccc3)cc2C1=O	inactive
O=C(Cc1n[nH]c(=O)[nH]1)NCc1n[nH]c2c1CCCCC2	inactive
C[C@H](CO)N1C[C@H](C)[C@@H](CN(C)Cc2ccc(Cl)c(Cl)c2)Oc2c(NC(=O)CCCCCC(=O)Nc3ccccc3N)cccc2C1=O	inactive
C[C@@H]1CN([C@H](C)CO)C(=O)c2cc(NC(=O)Nc3cccc4ccccc34)ccc2O[C@H]1CN(C)Cc1ccncc1	inactive
N[C@@H](COCc1ccccc1)C(=O)O	inactive
CCCC(=O)Nc1ccc2c(c1)C(=O)N(C)C[C@H](OC)[C@H](C)CN(Cc1ccc(-c3ccccn3)cc1)[C@@H](C)CO2	inactive
CN(C)CC(=O)N1CC2(C1)[C@@H](c1ccccc1)[C@H](CO)N2S(C)(=O)=O	inactive
COc1ccc(NC(=O)Nc2ccc3c(c2)CC(=O)N([C@H](C)CO)C[C@H](C)[C@@H](CN(C)Cc2ccc(Oc4ccccc4)cc2)O3)cc1	inactive
Cc1ccc(S(=O)(=O)N(C)C[C@H]2Oc3ccc(NS(=O)(=O)c4ccc(F)cc4)cc3CC(=O)N([C@@H](C)CO)C[C@@H]2C)cc1	active
Cc1ccc(S(=O)(=O)Nc2ccc3c(c2)CC(=O)N([C@@H](C)CO)C[C@H](C)[C@@H](CN(C)S(C)(=O)=O)O3)cc1	inactive
CC(C)Cc1ccc(C(C)C(=O)O)cc1 (stereo not given)	inactive
C[C@@H]1CCCCO[C@H](CN(C)C(=O)CCC(F)(F)F)[C@H](C)CN([C@H](C)CO)C(=O)c2cc(NS(=O)(=O)c3ccccc3)ccc2O1	inactive
CC(C)NC(=O)N(C)C[C@H]1Oc2ccc(NS(=O)(=O)c3ccc(Cl)cc3)cc2CC(=O)N([C@H](C)CO)C[C@H]1C	inactive
CN1CCN(C(=O)C[C@H]2CC[C@@H]3[C@H](COC[C@H](O)CN3S(=O)(=O)c3cccc(Cl)c3)O2)CC1	inactive
C[N+](C)(C)C[C@H](O)CC(=O)O	inactive
CCCCOc1ccc(CC(=O)NO)cc1	active
C[C@@H]1CN([C@H](C)CO)C(=O)c2cc(NS(=O)(=O)c3ccccc3)ccc2O[C@H]1CN(C)S(=O)(=O)c1cn(C)cn1	inactive
C[C@H]1CN([C@@H](C)CO)C(=O)c2cc(NC(=O)Nc3ccc(F)cc3)ccc2O[C@@H]1CN(C)Cc1ccc(Cl)c(Cl)c1	inactive
C=CCC[C@H](Cc1ccc(F)cc1)C(=O)OC[C@H](Cc1c[nH]c2ccccc12)NC(=O)[C@@H](CC=C)CC(=O)N[C@@H](CO)Cc1ccccc1	active
CC(C)[C@H]1CC[C@@H](C)C[C@@H]1NC(=O)c1cccc2ccccc12	inactive
O[C@H]1[C@H](O)[C@@H](O)[C@H]2O[C@@H]2[C@@H]1O	inactive
C[C@@H]1CN([C@H](C)CO)C(=O)CCCn2cc(nn2)CO[C@H]1CN(C)S(=O)(=O)c1ccc(Oc2ccccc2)cc1	inactive
